Measured values taken from PubChem BioAssay AID1159580 (chemical genetic matrix, 2015).
The campaign covered roughly 5,500 compounds. About 2,000 (36%) were called active. Another 18% or so got no clear call; they are omitted. Rule as the data show it: active = normalized growth mostly below about 0.91 (no sharp cut-off); inconclusive = no clear call, values can overlap the other calls; inactive = mostly above about 0.92. Some of the results follow.

Assay: chemical genetic growth profiling, strain panel (AID 1159580);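 also: tested at 20 µM; growth read once vehicle control cultures reached saturation at 30 °C; 1 = growth at the plate median or of vehicle wells; lower values mean less growth of the strain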
Settings: S. cerevisiae deletion strains, growth OD
[1] = locus YAR019C, strain CDC15, hits give low values
[2] = locus YBL105C, strain PKC1, hits give low values
[3] = locus YBR135W, strain CKS1, hits give low values
[4] = locus YBR136W, strain MEC1, hits give low values
[5] = locus YBR160W, strain CDC28, hits give low values
[6] = locus YDL017W, strain CDC7, hits give low values
[7] = locus YDL028C, strain MPS1, hits give low values
[8] = locus YDL101C, strain DUN1, hits give low values
[9] = locus YDL108W, strain KIN28, hits give low values
[10] = locus YDL132W, strain cdc53, hits give low values
[11] = locus YDL214C, strain PRR2, hits give low values
[12] = locus YDR052C, strain DBF4, hits give low values
[13] = locus YDR054C, strain cdc34, hits give low values
[14] = locus YDR226W, strain ADK1, hits give low values
[15] = locus YDR477W, strain SNF1, hits give low values
[16] = locus YER123W, strain YCK3, hits give low values
[17] = locus YER133W, strain GLC7, hits give low values
[18] = locus YFL009W, strain cdc4, hits give low values
[19] = locus YFL029C, strain CAK1, hits give low values
[20] = locus YFR003C, strain YPI1, hits give low values
[21] = locus YFR019W, strain FAB1, hits give low values
[22] = locus YFR028C, strain CDC14, hits give low values
[23] = locus YGR040W, strain KSS1, hits give low values
[24] = locus YGR052W, strain FMP48, hits give low values
[25] = locus YGR092W, strain DBF2, hits give low values
[26] = locus YHR030C, strain SLT2, hits give low values
[27] = locus YHR079C, strain IRE1, hits give low values
[28] = locus YHR082C, strain KSP1, hits give low values
[29] = locus YHR205W, strain SCH9, hits give low values
[30] = locus YIL147C, strain SLN1, hits give low values
[31] = locus YJL095W, strain BCK1, hits give low values
[32] = locus YJL128C, strain PBS2, hits give low values
[33] = locus YJL157C, strain FAR1, hits give low values
[34] = locus YJR016C, strain ILV3, hits give low values
[35] = locus YJR066W, strain TOR1 (second series), hits give low values
[36] = locus YJR066W, strain TOR1, hits give low values
[37] = locus YKL048C, strain ELM1, hits give low values
[38] = locus YKL101W, strain HSL1, hits give low values
[39] = locus YKL193C, strain SDS22, hits give low values
[40] = locus YKL203C, strain TOR2, hits give low values
[41] = locus YLR113W, strain HOG1, hits give low values
[42] = locus YLR133W, strain CKI1, hits give low values
[43] = locus YLR403W, strain SFP1, hits give low values
[44] = locus YML070W, strain DAK1, hits give low values
[45] = locus YMR001C, strain CDC5, hits give low values
[46] = locus YMR205C, strain PFK2 (second series), hits give low values
[47] = locus YMR277W, strain FCP1, hits give low values
[48] = locus YNL006W, strain LST8, hits give low values
[49] = locus YNL020C, strain ARK1, hits give low values
[50] = locus YNL161W, strain CBK1, hits give low values
[51] = locus YNL183C, strain NPR1, hits give low values
[52] = locus YNL207W, strain RIO2, hits give low values
[53] = locus YNL222W, strain SSU72, hits give low values
[54] = locus YNL307C, strain MCK1 (second series), hits give low values
[55] = locus YOL078W, strain AVO1, hits give low values
[56] = locus YOL136C, strain PFK27, hits give low values
[57] = locus YOR061W, strain CKA2, hits give low values
[58] = locus YOR119C, strain RIO1, hits give low values
[59] = locus YOR231W, strain MKK1, hits give low values
[60] = locus YOR329C, strain SCD5, hits give low values
[61] = locus YPL031C, strain PHO85, hits give low values
[62] = locus YPL153C, strain RAD53, hits give low values
[63] = locus YPL204W, strain HRR25, hits give low values
[64] = locus YPL209C, strain IPL1, hits give low values
[65] = locus YPL256C, strain CLN2, hits give low values
[66] = locus YPR025C, strain CCL1, hits give low values
[67] = locus YPR106W, strain ISR1, hits give low values
[68] = locus YPR111W, strain DBF20, hits give low values
[69] = strain NNK1, hits give low values
[70] = strain TSCII, hits give low values

Measured: normalized growth

O=C1OC(c2ccccc2)=C/C1=C/c1ccccc1
inactive: [1] 0.952 | [2] 0.953 | [3] 0.942 | [4] 0.953 | [5] 0.943 | [6] 0.95 | [7] 0.923 | [8] 0.966 | [9] 0.925 | [10] 0.96 | [12] 0.969 | [13] 0.962 | [14] 0.944 | [16] 0.869 | [17] 0.725 | [18] 0.961 | [19] 0.925 | [20] 0.956 | [21] 0.946 | [22] 0.948 | [25] 0.855 | [27] 0.934 | [30] 0.955 | [31] 0.669 | [32] 1 | [33] 0.761 | [34] 0.954 | [35] 0.861 | [37] 0.889 | [38] 0.797 | [39] 0.948 | [42] 0.843 | [44] 0.892 | [45] 0.951 | [46] 0.843 | [47] 0.918 | [48] 0.956 | [49] 0.9 | [50] 0.945 | [52] 0.951 | [53] 0.932 | [54] 0.95 | [55] 0.954 | [56] 0.914 | [57] 0.844 | [59] 0.943 | [60] 0.961 | [61] 0.758 | [62] 0.798 | [63] 0.839 | [64] 0.947 | [66] 0.945 | [67] 0.981 | [68] 0.964 | [69] 0.949 | [70] 0.93
active: [11] 0.604 | [15] 0.635 | [23] 0.674 | [24] 0.353 | [26] 0.506 | [28] 0.522 | [29] 0.514 | [36] 0.461 | [40] 0.614 | [41] 0.714 | [43] 0.611 | [51] 0.188 | [58] 0.519 | [65] 0.793

NC(=O)c1ccc(OCC(O)CN2CC=C(c3ccc(F)cc3)CC2)cc1 (stereo not given)
inactive: locus YAL040C, strain CLN3, hits give low values 1.06 | locus YCL061C, strain MRC1 (second series), hits give low values 0.982 | locus YDR150W, strain NUM1, hits give low values 1.01 | locus YDR363W, strain ESC2, hits give low values 0.964 | locus YER002W, strain NOP16, hits give low values 1.01 | locus YMR263W, strain SAP30, hits give low values 0.98 | locus YMR307W, strain GAS1, hits give low values 0.998 | locus YNL128W, strain TEP1, hits give low values 1.01 | locus YNL175C, strain NOP13, hits give low values 1.03 | locus YNL197C, strain WHI3, hits give low values 1 | locus YNL224C, strain SQS1, hits give low values 1.01 | locus YNL322C, strain KRE1, hits give low values 0.962 | locus YOR083W, strain WHI5 (second series), hits give low values 1 | locus YPL055C, strain LGE1, hits give low values 0.98

COc1ccc(N=C2SCC(c3ccc(C)cc3)=NN2CCO)cc1
inactive: [1] 0.975 | [2] 0.985 | [3] 0.979 | [4] 0.972 | [5] 0.982 | [6] 0.982 | [7] 0.971 | [8] 0.982 | [9] 0.981 | [10] 0.98 | [11] 0.975 | [12] 0.988 | [13] 0.979 | [14] 0.981 | [15] 0.958 | [16] 0.943 | [17] 0.971 | [18] 0.972 | [19] 0.964 | [20] 0.98 | [21] 0.985 | [22] 0.972 | [23] 0.961 | [24] 1.01 | [25] 0.947 | [26] 0.95 | [27] 0.968 | [28] 0.991 | [29] 0.987 | [30] 0.977 | [31] 0.973 | [32] 0.955 | [33] 0.979 | [34] 0.979 | [35] 0.925 | [36] 0.962 | [37] 0.997 | locus YKL067W, strain YNK1, hits give low values 0.971 | [38] 0.976 | [39] 0.975 | [40] 1.02 | [41] 0.915 | [42] 0.976 | [43] 0.976 | [44] 0.956 | [45] 0.984 | [46] 0.971 | [47] 0.978 | [48] 0.986 | [49] 0.983 | [50] 0.978 | [51] 0.941 | [52] 0.978 | [53] 0.972 | [54] 0.98 | [55] 0.977 | [56] 0.96 | [57] 0.983 | [58] 0.999 | [59] 0.963 | [60] 0.983 | [61] 0.969 | [62] 0.97 | [63] 0.961 | [64] 0.977 | [65] 0.946 | [66] 0.985 | [67] 0.979 | [68] 0.968 | [69] 0.983 | [70] 0.982
